The list shows a part of the results. How many sequences the whole screen found active is unknown.
Target: furin, P09958
Test: furin cleavage Z-score vs untreated control; higher = more cleavage, active = 3.5 or more, inactive = 1 or less, 8 variable residues between constant flanks
Outline: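 Peptides 8 residues long, fused to a cDNA oligonucleotide, were fixed to magnetic beads by the N-terminus and exposed to purified furin. The 0.01 ml reactions contained 50 mM HEPES pH 7.5 with CaCl2 and NaCl at 1:10 enzyme:substrate and ran 7.5, 15 or 30 min. For the cleavage Z-score, log counts of sequenced released DNA were compared with furin-free reactions, lowess-adjusted and scaled by median absolute deviation.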

Sequence of furin, P09958 (P09958 whole entry): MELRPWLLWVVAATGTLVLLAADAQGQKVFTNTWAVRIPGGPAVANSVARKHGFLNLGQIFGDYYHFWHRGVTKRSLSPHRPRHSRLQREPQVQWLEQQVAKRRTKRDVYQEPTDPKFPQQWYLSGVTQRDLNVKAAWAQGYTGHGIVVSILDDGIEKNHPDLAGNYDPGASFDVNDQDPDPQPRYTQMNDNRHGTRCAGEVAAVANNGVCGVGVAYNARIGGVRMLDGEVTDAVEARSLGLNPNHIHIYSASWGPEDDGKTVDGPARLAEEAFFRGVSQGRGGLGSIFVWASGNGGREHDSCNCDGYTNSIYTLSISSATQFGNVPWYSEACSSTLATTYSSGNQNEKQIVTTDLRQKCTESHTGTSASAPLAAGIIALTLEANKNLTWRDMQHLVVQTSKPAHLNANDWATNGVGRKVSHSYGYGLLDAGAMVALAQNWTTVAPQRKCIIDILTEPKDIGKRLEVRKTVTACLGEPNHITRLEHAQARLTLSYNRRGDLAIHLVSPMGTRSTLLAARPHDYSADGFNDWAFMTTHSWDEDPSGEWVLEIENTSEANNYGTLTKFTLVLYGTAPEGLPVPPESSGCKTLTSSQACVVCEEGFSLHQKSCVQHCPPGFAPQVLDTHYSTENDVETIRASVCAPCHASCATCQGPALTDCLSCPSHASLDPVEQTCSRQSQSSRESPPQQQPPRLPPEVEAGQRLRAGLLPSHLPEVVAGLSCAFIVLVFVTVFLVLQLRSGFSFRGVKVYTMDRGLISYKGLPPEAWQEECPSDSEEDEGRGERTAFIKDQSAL

| Sequence | furin cleavage Z-score (7.5 min) | furin cleavage Z-score (15 min) | furin cleavage Z-score (30 min) |
| --- | --- | --- | --- |
| CAEETTPCSGAGNASASA [HC1972] | -1.3 (inactive) | -1.71 (inactive) | -0.823 (inactive) |
| CATTPCSRSWAGNASASA [HC1893] | 0.791 (inactive) | 0.627 (inactive) | -0.432 (inactive) |
| CAPLRDWAHNAGNASASA [HC638] | 0.639 (inactive) | 0.256 (inactive) | 0.786 (inactive) |
| CASTPCSAHTAGNASASA [HC2578] | -0.678 (inactive) | -2.17 (inactive) | 0.0661 (inactive) |
| CAFFCFAWYLAGNASASA [HC546] | -1.2 (inactive) | -0.615 (inactive) | -0.815 (inactive) |
| CARKVRDKISAGNASASA [FS-1961] | -0.364 (inactive) | -1.5 (inactive) | 1.37 |
| CARHSRQVLLAGNASASA [FS-2947] | 0.717 (inactive) | 2.58 | 2.14 |
| CARHSRSQGAAGNASASA [FS-2948] | -0.651 (inactive) | 0.879 (inactive) | -0.497 (inactive) |
| CARKVREAYLAGNASASA [FS-2427] | 5.91 (active) | 6.8 (active) | 7.91 (active) |
| CARKIRIKGIAGNASASA [FS-2558] | 0.0544 (inactive) | -0.85 (inactive) | -1.75 (inactive) |
| CARKMRPARLAGNASASA [FS-1260] | 3.41 | 4.23 (active) | 4.92 (active) |
| CARHSRKKRLAGNASASA [FS-1259] | 8.52 (active) | 11.2 (active) | 9.02 (active) |
| CARKMRLGDAAGNASASA [FS-1728] | 0.749 (inactive) | 0.395 (inactive) | -0.759 (inactive) |
| CARKIRKKRLAGNASASA [FS-84] | 9.24 (active) | 9.01 (active) | 7.01 (active) |
| CAELIEANLLAGNASASA [HC1273] | -1.11 (inactive) | -1.92 (inactive) | 0.0877 (inactive) |
| CARYSRSSAAAGNASASA [FS-1811] | 1.3 | 1.43 | 0.767 (inactive) |
| CARAARSLLQAGNASASA [FS-1679] | 1.57 | 0.802 (inactive) | 5.01 (active) |
| CARVVRELLQAGNASASA [FS-1805] | 5.28 (active) | 8.9 (active) | 7.51 (active) |
| CARWGRFLLQAGNASASA [FS-3128] | 0.358 (inactive) | 1.41 | 0.253 (inactive) |
| CAWLAGLFYHAGNASASA [HC379] | -1.56 (inactive) | -0.299 (inactive) | -1.72 (inactive) |
| CAPLEVIKGGAGNASASA [HC851] | 1.06 | 0.444 (inactive) | 0.579 (inactive) |
| CACHCGAEITAGNASASA [HC1175] | -0.983 (inactive) | -1.4 (inactive) | -0.977 (inactive) |

| Sequence | furin cleavage Z-score (7.5 min) | furin cleavage Z-score (15 min) | furin cleavage Z-score (30 min) |
| --- | --- | --- | --- |
| CATALRRARSAGNASASA [FS-200] | 1.48 | 0.619 (inactive) | 0.983 (inactive) |
| CALAARGARLAGNASASA [FS-682] | -1.17 (inactive) | 0.199 (inactive) | 0.619 (inactive) |
| CALAARRRRSAGNASASA [FS-264] | 10.9 (active) | 11 (active) | 8.11 (active) |
| CAPAARRRRSAGNASASA [FS-1146] | 11.4 (active) | 10.2 (active) | 8.82 (active) |
| CATAQRRRRSAGNASASA [FS-877] | 8.41 (active) | 7.47 (active) | 6.08 (active) |
| CAPAARFKKFAGNASASA [FS-367] | -0.438 (inactive) | -0.599 (inactive) | -0.45 (inactive) |
| CAVFKRRRRSAGNASASA [FS-1101] | 12.7 (active) | 11.3 (active) | 8.61 (active) |
| CAELEVVTSTAGNASASA [HC2272] | -0.698 (inactive) | -0.669 (inactive) | -1.12 (inactive) |
| CAYEMEECSQAGNASASA [HC1789] | 0.403 (inactive) | -0.566 (inactive) | 1.37 |
| CANLLPAILSAGNASASA [HC1101] | -0.111 (inactive) | 0.993 (inactive) | -0.0781 (inactive) |
| CANWSPTTALAGNASASA [HC323] | -0.0824 (inactive) | -0.415 (inactive) | -0.513 (inactive) |
| CAAQLLRIPQAGNASASA [HC328] | -1 (inactive) | 1.5 | 0.847 (inactive) |
| CAMEECSTHLAGNASASA [HC1738] | 0.958 (inactive) | 0.401 (inactive) | 0.22 (inactive) |
| CAVTPCSGSWAGNASASA [HC1830] | -0.794 (inactive) | -0.739 (inactive) | -0.453 (inactive) |
| CAAKAKRRRSAGNASASA [FS-744] | 10.8 (active) | 11.8 (active) | 8.83 (active) |
| CAKDSRFFRYAGNASASA [FS-808] | 0.318 (inactive) | -0.509 (inactive) | 1.08 |
| CATAQRHRRYAGNASASA [FS-628] | 8.01 (active) | 10.1 (active) | 9.56 (active) |
| CAEKAVERRSAGNASASA [FS-1191] | 0.591 (inactive) | 2.02 | 0.505 (inactive) |
| CAGNITRVESAGNASASA [HC1280] | -0.34 (inactive) | -0.548 (inactive) | 1.72 |
| CAPEARLRRVAGNASASA [FS-839] | 0.0356 (inactive) | 3.09 | 2.39 |
| CARFARLRRVAGNASASA [FS-853] | 4.92 (active) | 7.36 (active) | 5.85 (active) |
| CAYVSRLRRVAGNASASA [FS-1441] | 4.8 (active) | 5.42 (active) | 4.8 (active) |
